Assay [1] concerns the target T1, Serine/threonine-protein kinase Nek9 (Homo sapiens) (UniProt Q8TD19).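 Note: each value is a mean percent inhibition of NEK9.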
T1 sequence (whole entry): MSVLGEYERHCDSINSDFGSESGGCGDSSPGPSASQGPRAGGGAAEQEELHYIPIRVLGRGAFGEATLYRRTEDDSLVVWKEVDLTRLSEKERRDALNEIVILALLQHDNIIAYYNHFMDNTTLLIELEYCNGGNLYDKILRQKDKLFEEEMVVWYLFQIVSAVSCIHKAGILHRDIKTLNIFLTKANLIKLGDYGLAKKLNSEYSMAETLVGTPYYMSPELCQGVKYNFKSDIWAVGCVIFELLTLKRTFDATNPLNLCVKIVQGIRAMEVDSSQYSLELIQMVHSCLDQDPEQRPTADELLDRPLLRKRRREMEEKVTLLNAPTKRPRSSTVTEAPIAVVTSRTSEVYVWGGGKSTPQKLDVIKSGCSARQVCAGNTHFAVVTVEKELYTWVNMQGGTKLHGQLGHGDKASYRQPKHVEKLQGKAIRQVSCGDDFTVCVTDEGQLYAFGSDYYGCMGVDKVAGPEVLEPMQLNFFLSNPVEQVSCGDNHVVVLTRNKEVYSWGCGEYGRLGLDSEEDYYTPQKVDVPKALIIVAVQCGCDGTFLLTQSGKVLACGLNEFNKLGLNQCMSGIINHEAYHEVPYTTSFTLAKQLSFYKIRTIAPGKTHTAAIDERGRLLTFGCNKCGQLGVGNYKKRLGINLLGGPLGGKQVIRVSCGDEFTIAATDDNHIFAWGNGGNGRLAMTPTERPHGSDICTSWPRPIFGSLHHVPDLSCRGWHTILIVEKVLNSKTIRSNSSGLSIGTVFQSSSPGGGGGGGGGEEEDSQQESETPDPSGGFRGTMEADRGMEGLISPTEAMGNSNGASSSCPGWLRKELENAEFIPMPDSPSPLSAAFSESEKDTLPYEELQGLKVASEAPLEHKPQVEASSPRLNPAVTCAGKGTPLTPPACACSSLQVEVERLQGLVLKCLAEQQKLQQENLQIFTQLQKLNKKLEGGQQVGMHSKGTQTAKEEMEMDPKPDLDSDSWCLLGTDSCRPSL
The following applies: at 1 µM.

The target in assay [2] is T2, Dual specificity protein kinase TTK (Homo sapiens) (UniProt P33981).
T2 sequence (whole entry): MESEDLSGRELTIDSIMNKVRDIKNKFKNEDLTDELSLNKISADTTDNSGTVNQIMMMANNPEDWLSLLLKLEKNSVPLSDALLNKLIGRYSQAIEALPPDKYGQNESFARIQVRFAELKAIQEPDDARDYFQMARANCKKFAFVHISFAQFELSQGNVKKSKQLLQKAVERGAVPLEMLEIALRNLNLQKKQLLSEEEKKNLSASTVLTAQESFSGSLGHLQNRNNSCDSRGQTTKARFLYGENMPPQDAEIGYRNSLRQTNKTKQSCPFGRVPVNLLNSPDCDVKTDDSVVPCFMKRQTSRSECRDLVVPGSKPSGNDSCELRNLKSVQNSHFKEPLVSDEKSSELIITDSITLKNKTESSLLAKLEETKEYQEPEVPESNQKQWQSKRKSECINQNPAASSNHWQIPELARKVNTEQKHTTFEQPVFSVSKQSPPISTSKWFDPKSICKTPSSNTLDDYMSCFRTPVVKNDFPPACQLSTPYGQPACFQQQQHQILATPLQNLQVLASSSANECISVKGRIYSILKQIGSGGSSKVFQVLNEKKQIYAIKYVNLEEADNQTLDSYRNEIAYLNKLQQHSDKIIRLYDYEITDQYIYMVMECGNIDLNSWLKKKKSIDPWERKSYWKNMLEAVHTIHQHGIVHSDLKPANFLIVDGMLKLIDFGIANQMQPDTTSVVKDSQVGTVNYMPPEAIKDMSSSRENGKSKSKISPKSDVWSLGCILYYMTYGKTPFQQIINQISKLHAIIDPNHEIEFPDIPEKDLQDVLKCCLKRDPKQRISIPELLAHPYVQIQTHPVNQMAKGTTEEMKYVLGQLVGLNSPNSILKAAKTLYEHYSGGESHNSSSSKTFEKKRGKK
The following applies: at 0.1 µM.

Assay [3] deals with T3, Receptor-type tyrosine-protein kinase FLT3 (Homo sapiens), P36888 [D835Y].
T3 sequence (whole entry): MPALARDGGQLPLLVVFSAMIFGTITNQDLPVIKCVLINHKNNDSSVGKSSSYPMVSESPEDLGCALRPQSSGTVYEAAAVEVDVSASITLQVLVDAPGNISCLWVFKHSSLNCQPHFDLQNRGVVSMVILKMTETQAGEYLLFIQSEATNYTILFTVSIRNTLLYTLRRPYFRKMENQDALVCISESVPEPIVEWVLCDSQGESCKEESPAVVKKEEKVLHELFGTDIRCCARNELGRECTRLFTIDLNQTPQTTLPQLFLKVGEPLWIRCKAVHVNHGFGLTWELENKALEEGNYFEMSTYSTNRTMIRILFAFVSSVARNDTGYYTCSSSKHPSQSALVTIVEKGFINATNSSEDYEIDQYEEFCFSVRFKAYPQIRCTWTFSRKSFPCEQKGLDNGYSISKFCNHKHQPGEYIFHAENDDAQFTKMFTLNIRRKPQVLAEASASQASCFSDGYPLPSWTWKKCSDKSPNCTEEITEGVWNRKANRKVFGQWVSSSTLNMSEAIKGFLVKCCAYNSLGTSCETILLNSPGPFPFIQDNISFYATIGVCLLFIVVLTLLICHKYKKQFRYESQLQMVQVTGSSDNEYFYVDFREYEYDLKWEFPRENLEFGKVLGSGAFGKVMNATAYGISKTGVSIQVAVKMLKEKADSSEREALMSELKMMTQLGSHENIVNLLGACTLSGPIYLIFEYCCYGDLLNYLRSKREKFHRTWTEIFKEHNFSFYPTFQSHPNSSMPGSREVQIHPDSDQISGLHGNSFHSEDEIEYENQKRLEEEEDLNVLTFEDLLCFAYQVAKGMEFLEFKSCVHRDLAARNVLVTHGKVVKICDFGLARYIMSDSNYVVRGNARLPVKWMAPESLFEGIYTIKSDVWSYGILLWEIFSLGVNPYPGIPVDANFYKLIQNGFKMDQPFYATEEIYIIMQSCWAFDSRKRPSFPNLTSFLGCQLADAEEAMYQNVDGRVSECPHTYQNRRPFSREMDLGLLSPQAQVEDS
Conditions: at 1 µM.

The target in assay [4] is Vascular endothelial growth factor receptor 3 (Homo sapiens) (UniProt P35916). Conditions: at 0.1 µM.
Vascular endothelial growth factor receptor 3 (Homo sapiens), sequence (P35916 whole entry): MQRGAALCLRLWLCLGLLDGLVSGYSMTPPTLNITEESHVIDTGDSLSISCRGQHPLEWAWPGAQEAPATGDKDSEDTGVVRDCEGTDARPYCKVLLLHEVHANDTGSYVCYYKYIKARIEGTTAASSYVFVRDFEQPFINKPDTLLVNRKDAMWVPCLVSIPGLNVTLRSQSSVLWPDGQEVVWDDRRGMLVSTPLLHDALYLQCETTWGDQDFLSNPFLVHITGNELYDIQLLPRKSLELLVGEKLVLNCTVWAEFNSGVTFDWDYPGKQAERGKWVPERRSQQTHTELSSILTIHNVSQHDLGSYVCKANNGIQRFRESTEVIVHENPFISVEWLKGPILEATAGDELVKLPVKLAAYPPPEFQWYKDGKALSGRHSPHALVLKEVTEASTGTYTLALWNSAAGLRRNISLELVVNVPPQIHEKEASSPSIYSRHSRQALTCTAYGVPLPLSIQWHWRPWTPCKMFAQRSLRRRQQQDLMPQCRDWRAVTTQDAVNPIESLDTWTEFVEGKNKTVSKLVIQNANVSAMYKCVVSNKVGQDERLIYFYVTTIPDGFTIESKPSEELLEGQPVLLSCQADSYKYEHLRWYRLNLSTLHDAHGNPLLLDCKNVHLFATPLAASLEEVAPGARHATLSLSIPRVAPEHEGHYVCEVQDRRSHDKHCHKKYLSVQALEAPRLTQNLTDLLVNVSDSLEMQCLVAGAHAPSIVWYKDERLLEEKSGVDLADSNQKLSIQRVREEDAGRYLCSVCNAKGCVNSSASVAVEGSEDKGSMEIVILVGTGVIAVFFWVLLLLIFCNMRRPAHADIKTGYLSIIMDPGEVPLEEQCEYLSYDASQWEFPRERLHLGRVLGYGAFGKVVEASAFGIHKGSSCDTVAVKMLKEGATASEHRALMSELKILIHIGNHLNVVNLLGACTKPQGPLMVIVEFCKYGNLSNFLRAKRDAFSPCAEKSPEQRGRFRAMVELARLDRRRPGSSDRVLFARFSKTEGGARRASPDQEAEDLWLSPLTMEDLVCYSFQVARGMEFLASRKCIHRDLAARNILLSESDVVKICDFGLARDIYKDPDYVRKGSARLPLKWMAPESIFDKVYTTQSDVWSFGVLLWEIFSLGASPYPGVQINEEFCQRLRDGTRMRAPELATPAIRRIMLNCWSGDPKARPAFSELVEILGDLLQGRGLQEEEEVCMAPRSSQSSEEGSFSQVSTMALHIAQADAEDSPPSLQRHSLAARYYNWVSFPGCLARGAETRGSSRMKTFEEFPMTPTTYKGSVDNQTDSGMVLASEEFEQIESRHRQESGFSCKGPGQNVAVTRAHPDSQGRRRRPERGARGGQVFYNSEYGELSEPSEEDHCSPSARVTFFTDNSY
For assay [5] the target is unchanged. The following applies: at 1 µM.
In assay [6] the target is Macrophage colony-stimulating factor 1 receptor (Homo sapiens) (UniProt P07333). Conditions: at 0.1 µM.
The target is the same in assay [7]. The following applies: at 1 µM.
The target in assay [8] is Tyrosine-protein kinase Fyn (Homo sapiens) (UniProt P06241). Conditions: at 0.1 µM.
For assay [9] the target is unchanged. The following applies: at 1 µM.
Assay [10] has as its target Tyrosine-protein kinase HCK (Homo sapiens) (UniProt P08631). Conditions: at 0.1 µM.
The target is the same in assay [11]. The following applies: at 1 µM.
Assay [12] has as its target Insulin-like growth factor 1 receptor (Homo sapiens) (UniProt P08069). Conditions: at 0.1 µM.
Assay [13] has the same target. The following applies: at 1 µM.
Assay [14] concerns the target Insulin receptor (Homo sapiens) (UniProt P06213). Conditions: at 0.1 µM.
Assay [15] has the same target. The following applies: at 1 µM.
For assay [16], the target named is Insulin receptor-related protein (Homo sapiens) (UniProt P14616). The following applies: at 0.1 µM.
Insulin receptor-related protein (Homo sapiens), sequence (P14616 27-742 limits assumed): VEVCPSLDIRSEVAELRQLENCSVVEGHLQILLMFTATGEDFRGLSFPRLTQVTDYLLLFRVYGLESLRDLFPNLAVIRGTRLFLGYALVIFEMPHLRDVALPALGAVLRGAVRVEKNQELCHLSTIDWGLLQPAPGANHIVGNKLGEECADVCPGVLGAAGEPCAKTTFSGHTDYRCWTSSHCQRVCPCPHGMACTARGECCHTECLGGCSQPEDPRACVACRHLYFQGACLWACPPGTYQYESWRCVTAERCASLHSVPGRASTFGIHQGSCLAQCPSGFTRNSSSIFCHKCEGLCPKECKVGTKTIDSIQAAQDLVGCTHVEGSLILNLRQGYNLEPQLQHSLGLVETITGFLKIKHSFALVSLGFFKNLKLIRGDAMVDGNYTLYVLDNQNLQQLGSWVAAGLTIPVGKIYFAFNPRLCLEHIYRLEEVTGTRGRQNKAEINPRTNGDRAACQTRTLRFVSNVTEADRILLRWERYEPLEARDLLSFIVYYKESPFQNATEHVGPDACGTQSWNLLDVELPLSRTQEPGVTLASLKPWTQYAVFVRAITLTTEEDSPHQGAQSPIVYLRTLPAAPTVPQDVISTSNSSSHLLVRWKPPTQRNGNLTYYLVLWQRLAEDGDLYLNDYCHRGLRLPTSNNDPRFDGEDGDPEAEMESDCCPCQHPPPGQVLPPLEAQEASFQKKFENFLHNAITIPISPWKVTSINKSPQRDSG
Insulin receptor-related protein (Homo sapiens), sequence (P14616 747-1297 limits assumed): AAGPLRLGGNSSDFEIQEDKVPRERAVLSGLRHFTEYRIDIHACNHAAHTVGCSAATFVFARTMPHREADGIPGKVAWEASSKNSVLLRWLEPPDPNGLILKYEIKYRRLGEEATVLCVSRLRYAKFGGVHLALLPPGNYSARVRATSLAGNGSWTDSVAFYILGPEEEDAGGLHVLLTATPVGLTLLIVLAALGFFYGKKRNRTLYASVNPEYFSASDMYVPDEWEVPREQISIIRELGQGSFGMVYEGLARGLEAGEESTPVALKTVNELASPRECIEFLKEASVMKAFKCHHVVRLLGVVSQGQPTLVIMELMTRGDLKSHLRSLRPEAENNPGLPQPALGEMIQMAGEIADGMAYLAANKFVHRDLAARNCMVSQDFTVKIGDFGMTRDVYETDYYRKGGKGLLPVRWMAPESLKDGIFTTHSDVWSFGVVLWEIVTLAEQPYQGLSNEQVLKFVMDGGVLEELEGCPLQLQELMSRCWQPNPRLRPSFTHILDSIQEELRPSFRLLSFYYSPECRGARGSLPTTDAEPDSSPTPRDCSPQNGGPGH
Assay [17] shares this target. Conditions: at 1 µM.
Assay [18] has as its target T4, Tyrosine-protein kinase ITK/TSK (Homo sapiens) (UniProt Q08881).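 Note: mean percent inhibition of ITK from the GSK PKIS screen.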
T4 sequence (whole entry): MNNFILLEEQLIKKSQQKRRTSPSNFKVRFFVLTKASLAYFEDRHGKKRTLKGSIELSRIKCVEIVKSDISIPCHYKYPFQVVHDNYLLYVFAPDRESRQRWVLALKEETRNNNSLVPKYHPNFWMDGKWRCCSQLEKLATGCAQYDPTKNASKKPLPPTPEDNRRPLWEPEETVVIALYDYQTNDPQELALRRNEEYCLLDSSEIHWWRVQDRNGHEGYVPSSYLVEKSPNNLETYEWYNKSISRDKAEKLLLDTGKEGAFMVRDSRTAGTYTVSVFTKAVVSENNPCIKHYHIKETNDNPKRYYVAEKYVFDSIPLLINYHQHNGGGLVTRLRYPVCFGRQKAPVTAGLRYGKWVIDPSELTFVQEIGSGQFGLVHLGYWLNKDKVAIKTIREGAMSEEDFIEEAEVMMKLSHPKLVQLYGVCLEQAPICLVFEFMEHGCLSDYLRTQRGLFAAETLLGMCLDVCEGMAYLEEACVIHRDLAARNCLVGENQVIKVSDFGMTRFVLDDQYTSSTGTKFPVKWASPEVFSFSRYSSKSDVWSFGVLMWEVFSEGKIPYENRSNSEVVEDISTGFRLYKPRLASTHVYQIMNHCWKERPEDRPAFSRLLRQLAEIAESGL
Conditions: at 0.1 µM.

Assay [19] concerns the target Serine/threonine-protein kinase PLK1 (Homo sapiens) (UniProt P53350). Conditions: at 0.1 µM.
For assay [20] the target is unchanged. Conditions: at 1 µM.

Serine/threonine-protein kinase PLK1 (Homo sapiens), sequence (P53350 whole entry): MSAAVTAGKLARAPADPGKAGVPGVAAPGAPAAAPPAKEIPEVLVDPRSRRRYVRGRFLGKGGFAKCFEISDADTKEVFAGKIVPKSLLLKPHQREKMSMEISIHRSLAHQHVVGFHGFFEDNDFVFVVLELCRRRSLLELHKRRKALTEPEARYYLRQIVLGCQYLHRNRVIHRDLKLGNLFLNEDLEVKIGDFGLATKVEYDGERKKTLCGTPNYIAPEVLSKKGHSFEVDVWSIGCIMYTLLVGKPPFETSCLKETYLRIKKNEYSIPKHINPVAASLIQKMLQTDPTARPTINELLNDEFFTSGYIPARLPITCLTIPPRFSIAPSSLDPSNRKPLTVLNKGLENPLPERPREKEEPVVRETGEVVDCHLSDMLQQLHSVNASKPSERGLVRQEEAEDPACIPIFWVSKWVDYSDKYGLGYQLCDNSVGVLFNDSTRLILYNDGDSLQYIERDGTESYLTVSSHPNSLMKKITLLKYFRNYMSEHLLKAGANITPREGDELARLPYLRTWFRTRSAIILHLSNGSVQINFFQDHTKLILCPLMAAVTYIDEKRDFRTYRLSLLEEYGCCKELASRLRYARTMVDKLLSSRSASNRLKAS
Insulin-like growth factor 1 receptor (Homo sapiens), sequence (P08069 31-736 limits assumed): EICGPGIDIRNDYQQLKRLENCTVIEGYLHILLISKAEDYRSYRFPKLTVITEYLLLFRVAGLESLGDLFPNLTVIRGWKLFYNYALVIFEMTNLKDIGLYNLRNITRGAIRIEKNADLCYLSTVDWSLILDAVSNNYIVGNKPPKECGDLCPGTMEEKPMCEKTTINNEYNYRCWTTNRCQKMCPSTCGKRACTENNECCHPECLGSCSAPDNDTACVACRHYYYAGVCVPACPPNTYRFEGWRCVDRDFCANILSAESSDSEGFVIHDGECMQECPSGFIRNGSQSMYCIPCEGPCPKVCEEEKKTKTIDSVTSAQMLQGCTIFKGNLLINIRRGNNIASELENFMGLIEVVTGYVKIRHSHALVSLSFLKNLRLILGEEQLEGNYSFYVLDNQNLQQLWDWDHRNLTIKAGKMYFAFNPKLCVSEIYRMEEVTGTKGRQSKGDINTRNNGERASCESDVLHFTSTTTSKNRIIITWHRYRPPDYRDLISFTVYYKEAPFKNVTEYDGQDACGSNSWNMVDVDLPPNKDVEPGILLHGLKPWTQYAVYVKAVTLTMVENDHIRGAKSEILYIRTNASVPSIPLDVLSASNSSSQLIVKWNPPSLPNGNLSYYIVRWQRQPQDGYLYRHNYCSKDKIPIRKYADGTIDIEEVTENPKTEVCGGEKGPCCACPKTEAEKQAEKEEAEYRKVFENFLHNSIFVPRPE
Insulin-like growth factor 1 receptor (Homo sapiens), sequence (P08069 741-1367 limits assumed): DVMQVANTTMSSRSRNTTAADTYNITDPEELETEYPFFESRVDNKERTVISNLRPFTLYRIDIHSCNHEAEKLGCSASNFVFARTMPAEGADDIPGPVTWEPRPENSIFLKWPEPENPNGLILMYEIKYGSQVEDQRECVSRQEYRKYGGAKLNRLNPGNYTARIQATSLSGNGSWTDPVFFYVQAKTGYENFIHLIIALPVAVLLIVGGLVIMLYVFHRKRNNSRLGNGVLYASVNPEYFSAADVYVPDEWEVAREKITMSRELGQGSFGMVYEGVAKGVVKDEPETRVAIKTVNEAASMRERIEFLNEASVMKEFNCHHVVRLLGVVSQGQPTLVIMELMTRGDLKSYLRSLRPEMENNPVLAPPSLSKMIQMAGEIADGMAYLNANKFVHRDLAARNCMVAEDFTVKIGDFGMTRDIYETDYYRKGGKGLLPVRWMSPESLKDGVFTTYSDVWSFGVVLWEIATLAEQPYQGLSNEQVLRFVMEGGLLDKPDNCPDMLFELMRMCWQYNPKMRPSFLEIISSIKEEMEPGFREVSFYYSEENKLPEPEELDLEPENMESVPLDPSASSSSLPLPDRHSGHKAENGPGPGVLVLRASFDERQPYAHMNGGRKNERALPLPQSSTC

One may read the inhibition as the change of the read-out against control, counted positive when it falls. Take `COc1cc2ncn(-c3cc(O[C@@H](C)c4ccccc4Cl)c(C(N)=O)s3)c2cc1OC`: the inhibition was 38.4% in assay [1]; 6.36% in assay [2]; 3.92% in assay [3]; 19.7% in assay [4]; 67.6% in assay [5]; 1.84% in assay [6]. The inhibition in assay [7] is 9.87%; in [8], 3.53%; in assay [9] it was 27.5%; in assay [10], 10.8%; in assay [11], 43.3%; in assay [12] it was -0.08%. The inhibition in assay [13] was 2.3%; in [14], 1.26%; in assay [15], 3.04%; in assay [16] it was 3.27%; in assay [17], 3.99%; in assay [18], 0.13%.

With `COc1ccc(COc2ccc(Cc3cnc(N)nc3N)cc2OC)cc1`, the inhibition in assay [1] was -4.1%; in assay [19] it was 0.21%; in assay [20] it was 3.71%; in assay [2] it was -2.66%; in assay [3] it was -1.91%; in assay [4], -2.95%. For the same molecule, the inhibition was -0.86% in assay [5]; 0.22% in assay [8]; 1.28% in [9]; 3.28% in assay [10]; 3.12% in [11]; -2.27% in assay [12]. Also, the inhibition in [13] was -0.91%; in assay [14], 0.54%; in assay [15], -1%; in assay [16] it was 0.04%; in [17], -0.57%; in [18], 1.47%.

Turning to `CCn1c(-c2nonc2N)nc2cncc(C(=O)N3CCNCC3)c21`, the inhibition in assay [1] is 5.61%; in [19], 5.97%; in [20], 14.3%; in assay [2], 12.2%; in assay [3], -1.93%; in assay [4] it was 5.86%. Besides, the inhibition turned out to be 7.52% in [5]; 4.42% in assay [6]; 5.74% in assay [7]; 2.61% in assay [8]; 2.87% in assay [9]; 6.76% in assay [10]. Besides, the inhibition is 9.25% in assay [11]; 8.86% in assay [12]; 9.25% in assay [13]; 10.5% in [14]; 9.41% in assay [15]; 4.06% in assay [16]. The inhibition in assay [17] was 6.22%; in assay [18] it was 2.63%.

With `CNC(=O)c1cncc(/C=C/c2c(Cl)cccc2Cl)c1`, the inhibition was 5.75% in [1]; 3.89% in assay [19]; 7.28% in assay [20]; 17% in [2]; -3.57% in assay [3]; -7.73% in assay [4]. The inhibition in assay [6] is 7.17%; in assay [7], 41.1%; in assay [8], 0.89%; in [9], 15.1%; in [10], 11.6%; in [11] it was 44.9%. Besides, the inhibition was -8.06% in assay [12]; -3% in assay [13]; 3.59% in assay [14]; 2.79% in assay [15]; 2.44% in assay [16]; 2.34% in assay [17]. Also, the inhibition in [18] was -1.98%.

The values are drawn from ChEMBL document CHEMBL1961873, “Compounds: GSK PKIS; Assays: Nanosyn kinase panel” (2012).
